Hit rate of the full screen: of about 310,000 compounds, about 14,000 (4.5%) showed an effect of 50% or more. Effects have a minus sign here. The list comes from a sample in which strong results are over-represented; it also holds similar structures and randomly drawn compounds.
target: human ether-à-go-go-related gene (hERG) potassium channel (human, UniProt Q12809); experiment: primary screen, population patch clamp on CHO cells stably expressing hERG; higher = less effect of the substance
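Also: peak tail current of the secondary pulse compared with the same well before compound.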

Chain of human ether-à-go-go-related gene (hERG) potassium channel (Q12809 whole entry, looked up): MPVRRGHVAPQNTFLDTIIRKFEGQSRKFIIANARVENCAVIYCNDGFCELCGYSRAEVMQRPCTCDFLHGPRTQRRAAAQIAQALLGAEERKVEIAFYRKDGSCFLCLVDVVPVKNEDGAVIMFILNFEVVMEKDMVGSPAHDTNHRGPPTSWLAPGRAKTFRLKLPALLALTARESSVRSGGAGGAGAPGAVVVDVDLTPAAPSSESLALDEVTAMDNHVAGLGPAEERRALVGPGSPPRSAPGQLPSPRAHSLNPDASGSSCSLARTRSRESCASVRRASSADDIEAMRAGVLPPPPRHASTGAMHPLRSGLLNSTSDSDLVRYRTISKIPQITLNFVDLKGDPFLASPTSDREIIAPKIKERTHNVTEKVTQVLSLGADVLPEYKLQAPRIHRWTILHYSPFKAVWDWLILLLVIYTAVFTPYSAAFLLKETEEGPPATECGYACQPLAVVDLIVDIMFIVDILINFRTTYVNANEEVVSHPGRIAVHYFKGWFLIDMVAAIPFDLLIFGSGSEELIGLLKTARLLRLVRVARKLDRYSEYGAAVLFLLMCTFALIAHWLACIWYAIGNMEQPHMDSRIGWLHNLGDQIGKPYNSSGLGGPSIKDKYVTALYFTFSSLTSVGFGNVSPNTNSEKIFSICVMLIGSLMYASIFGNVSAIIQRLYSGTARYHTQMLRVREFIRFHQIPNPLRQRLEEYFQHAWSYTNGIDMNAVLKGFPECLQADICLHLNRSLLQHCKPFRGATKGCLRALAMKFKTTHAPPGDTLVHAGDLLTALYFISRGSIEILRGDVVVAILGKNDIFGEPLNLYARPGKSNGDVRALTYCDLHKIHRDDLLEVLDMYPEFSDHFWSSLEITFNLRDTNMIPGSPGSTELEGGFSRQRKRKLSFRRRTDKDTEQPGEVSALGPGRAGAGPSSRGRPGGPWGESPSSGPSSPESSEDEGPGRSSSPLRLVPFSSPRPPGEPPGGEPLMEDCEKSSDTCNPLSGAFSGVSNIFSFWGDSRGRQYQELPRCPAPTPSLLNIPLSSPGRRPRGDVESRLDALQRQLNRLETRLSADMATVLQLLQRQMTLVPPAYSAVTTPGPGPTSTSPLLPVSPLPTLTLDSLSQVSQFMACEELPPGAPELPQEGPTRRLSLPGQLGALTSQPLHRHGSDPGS

Compared with CCOc1ccccc1N1CCN(C(=S)Nc2ccc(S(=O)(=O)Nc3ncccn3)cc2)CC1, O=S(=O)(Cc1ccccc1)Nc1ccc(S(=O)(=O)N2CCCC2)cc1 is higher in “hERG current change (%, negative = inhibition) at 10uM” value: -3.73% for the first, 5.25% for the second.

Compared with O=C(COC(=O)Cc1ccc(-c2ccccc2)cc1)NCc1ccccc1, CSc1ccc(S(=O)(=O)NCC(=O)OCC(=O)NCCc2ccccc2)cc1[N+](=O)[O-] is lower in “hERG current change (%, negative = inhibition) at 10uM” value: 20.8% for the first, 9.18% for the second.

First: CC(C)c1ccc(NC(=O)c2ccc(Br)o2)cc1
Second: CN(C)c1cccc(C(=O)NCc2ccc(Cl)cc2)c1
The “hERG current change (%, negative = inhibition) at 10uM” value of the first is higher: 3.82% for the first, -8.25% for the second.

Going from COc1ccc(OCC(=O)Nc2ccncc2)cc1 to CC(C)CNS(=O)(=O)c1ccc(OCC(=O)NCc2ccco2)cc1, the “hERG current change (%, negative = inhibition) at 10uM” value rises from -17.3% to -11.6%.

Compared with O=c1[nH]c(CN2CCN(CCO)CC2)nc2ccccc12, CCCCn1c(-c2ccco2)nc2ccccc2c1=O is lower in “hERG current change (%, negative = inhibition) at 10uM” value: 21.5% for the first, -12.2% for the second.

Going from O=C(NC1=NCCS1)c1cc(Cl)ccc1Cl to CNC(=O)c1cc(S(=O)(=O)N(C)C)ccc1Cl, the “hERG current change (%, negative = inhibition) at 10uM” value rises from -24% to 5.59%.

Going from Cn1cc(C(c2ccccn2)c2cn(C)c3ccccc23)c2ccccc21 to O=c1c2ccccc2nc(-c2ccccc2)n1CCCn1ccnc1, the “hERG current change (%, negative = inhibition) at 10uM” value falls from 8.3% to -31.9%.

First: CCc1[nH]c(=S)c(C#N)c(-c2ccccc2)c1C(=O)OC
Second: O=c1ccnc(NCCc2ccccc2)[nH]1
The “hERG current change (%, negative = inhibition) at 10uM” value of the first is higher: 25.5% for the first, 12.7% for the second.

Compared with Cc1cc(=O)[nH]c(N/N=C/c2sccc2C)n1, Cc1ccc(C)c(C(=O)CSc2n[nH]c(-c3ccncc3)n2)c1 is higher in “hERG current change (%, negative = inhibition) at 10uM” value: -1.84% for the first, -0.0279% for the second.

Compared with CCOc1ccc(C(=O)COC(=O)CC)cc1, CCOC(=O)/C(=C/C=C1\Sc2ccccc2N1CC)C(C)=O is higher in “hERG current change (%, negative = inhibition) at 10uM” value: 4.46% for the first, 4.94% for the second.

Going from CC(/C=N/n1cnnc1)=C\c1ccco1 to CCN1/C(=C/C(C)=C/c2sc3ccccc3[n+]2CC)Sc2ccccc21.[I-], the “hERG current change (%, negative = inhibition) at 10uM” value falls from -16.9% to -78.8%.

First: CCCNc1c(NS(=O)(=O)c2ccc(Br)cc2)c(=O)oc2ccccc12
Second: CCCNc1c(NS(=O)(=O)c2cccc(C#N)c2)c(=O)oc2ccccc12
The “hERG current change (%, negative = inhibition) at 10uM” value of the first is higher: -34.7% for the first, -58.7% for the second.

First: CCCNc1c(NS(=O)(=O)c2ccc3c(c2)CCCC3)c(=O)oc2ccccc12
Second: Cc1cc(S(=O)(=O)NCC(C)C)ccc1OCC(=O)NCc1ccccn1
The “hERG current change (%, negative = inhibition) at 10uM” value of the first is higher: 8.8% for the first, -22.8% for the second.

Compared with CC(NC(=O)c1ccc(S(=O)(=O)N(C)C)cc1)c1ccc(-n2ccnc2)cc1 (stereo not drawn), CC(NC(=O)c1cc(S(=O)(=O)N(C)C)ccc1Cl)c1ccc(-n2ccnc2)cc1 (stereo not drawn) is lower in “hERG current change (%, negative = inhibition) at 10uM” value: -74% for the first, -76.8% for the second.

Compared with CC(NC(=O)c1ccc(S(=O)(=O)N(C)C)cc1)c1ccccc1 (stereo not drawn), CC(C)NC(=O)c1ccc(S(=O)(=O)N(C)C)cc1 is lower in “hERG current change (%, negative = inhibition) at 10uM” value: 0.971% for the first, 0.0301% for the second.

Compared with O=C(Cc1c(O)c2ccccc2[nH]c1=O)NC1CCCCCC1, CCc1ccc(-c2nc(SCC(=O)NC3CCS(=O)(=O)C3)n[nH]2)cc1 (stereo not drawn) is higher in “hERG current change (%, negative = inhibition) at 10uM” value: 3.69% for the first, 4.84% for the second.

First: OCCNc1c2ccccc2nc2c(F)c(F)c(F)c(F)c12
Second: COCCCn1c(-c2ccco2)nc2ccccc2c1=O
The “hERG current change (%, negative = inhibition) at 10uM” value of the first is higher: 14.6% for the first, -16% for the second.

Going from Cn1nc(C(F)(F)F)c(/C=N/OC(=O)c2ccccc2Cl)c1SCc1ccccc1Cl to Cn1nc(C(=O)NCc2cccc(Cl)c2)c2c1-c1ccccc1S(=O)(=O)C2, the “hERG current change (%, negative = inhibition) at 10uM” value rises from -5.41% to 9.4%.

First: CSc1ccc(S(=O)(=O)NCC(=O)OCC(=O)NCc2cccs2)cc1[N+](=O)[O-]
Second: CSc1ccc(S(=O)(=O)NCC(=O)OCC(=O)NCc2ccco2)cc1[N+](=O)[O-]
The “hERG current change (%, negative = inhibition) at 10uM” value of the first is higher: -44.5% for the first, -61.7% for the second.

Compared with Cc1cc(S(=O)(=O)NCC(C)C)ccc1OCC(=O)NCc1ccco1, CN(C)S(=O)(=O)c1cccc(NC(=O)Cn2cc(C(F)(F)F)cc(Cl)c2=O)c1 is higher in “hERG current change (%, negative = inhibition) at 10uM” value: -73.4% for the first, 3.98% for the second.

First: N#C/C(=N\Nc1cccc(C(F)(F)F)c1)C(=O)c1ccsc1
Second: CN(CC(=O)Nc1cccc(F)c1)CC(=O)N(C)CC(=O)Nc1ccccc1Br
The “hERG current change (%, negative = inhibition) at 10uM” value of the first is higher: 11.3% for the first, -13.7% for the second.

First: COc1ccc(N2C(=O)CC(N3CCN(c4ccccc4OC)CC3)C2=O)cc1 (stereo not drawn)
Second: COc1ccc2c(c1)C=C([C@@H]1C[C@H]3CN(c4ccccc4)C(=O)[C@]34CCCN14)CO2
The “hERG current change (%, negative = inhibition) at 10uM” value of the first is higher: 6.7% for the first, -49.2% for the second.

First: CC[n+]1c(/C=C(\C)SC)sc2ccccc21.COS(=O)(=O)[O-]
Second: CC[n+]1c(/C=C(/C)SC)sc2ccccc21.COS(=O)(=O)[O-]
The “hERG current change (%, negative = inhibition) at 10uM” value of the first is lower: 3.25% for the first, 5.99% for the second.

Going from CCN1/C(=C/C=C/C=C/c2sc3ccccc3[n+]2CC)Sc2ccccc21.[I-] to CCN1/C(=C/C=C/C=C/C=C/c2sc3ccccc3[n+]2CC)Sc2ccccc21.[I-], the “hERG current change (%, negative = inhibition) at 10uM” value rises from -78.9% to -49.5%.

First: CCN1/C(=C/C=C/c2sc3ccccc3[n+]2CC)Sc2ccccc21.[I-]
Second: CCN1/C(=C\C=C2\C(=O)N(C)C(=S)N2C)Sc2ccccc21
The “hERG current change (%, negative = inhibition) at 10uM” value of the first is lower: -73.8% for the first, 24% for the second.

First: CCN1/C(=C\C=C(C(C)=O)C(C)=O)Sc2ccccc21
Second: OCC(O)C1OC(Nc2ccc(Br)cc2)C(O)C1O (stereo not drawn)
The “hERG current change (%, negative = inhibition) at 10uM” value of the first is lower: -2.64% for the first, 16.7% for the second.

First: COc1ccc(-c2nc3ccccc3c(=O)n2CCCn2ccnc2)cc1
Second: Cc1ccc(-c2nc3ccccc3c(=O)n2CCCn2ccnc2)cc1
The “hERG current change (%, negative = inhibition) at 10uM” value of the first is higher: -49% for the first, -57.7% for the second.

Compared with O=c1c2ccccc2nc(-c2ccco2)n1CCCn1ccnc1, Cc1nc2nc[nH]n2c(=O)c1NS(C)(=O)=O is higher in “hERG current change (%, negative = inhibition) at 10uM” value: -53.9% for the first, 4.48% for the second.

In the case of CCn1c(NN)nc2sc3c(c2c1=O)CCC3, the “hERG current change (%, negative = inhibition) at 10uM” value was 17.5%.

Source: paper PMC4336329 (PLoS ONE, 2015)
